This is a sample that favours compounds with a hit; in the whole collection about 2.4% have one here.
POLI inh: blocks human DNA polymerase iota activity; Q9UNA4; Pol iota fluorescent replication assay, 10 min; Potency, µM (doses to about 115 µM), inactives show at the highest dose activity, negative = inhibition, actives largely listed as inhibitors; hit rate 1% among 390,000; AID 588590
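Pol iota at 10 nM preincubated 15 min with compounds at room temperature; reaction started with fluorescent substrate, 50 nM final. Fluorescence read kinetically at 0 and 10 min; buffer-only wells as negative control.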
POLK inh: DNA polymerase kappa (human) inhibition; purified Pol kappa, fluorescent DNA synthesis assay, 10 min; Potency, µM (doses to about 107 µM), inactives show at the top dose activity, negative = inhibition, usual class: inhibitors; hit rate 0.53% among 400,000; AID 588579; note: % is set by controls: 0 for no effect and ±100 for the full control effect
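50 nM final substrate added after 15 min RT preincubation of 10 nM Pol kappa with compound; fluorescence read at 0 and 10 min.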
FEN1 inh: human FEN1 inhibition | P39748 | Recombinant FEN1 flap cleavage, fluorescence, 15 min | hit rate 0.35% among 390,000 | Potency, µM (series often up to 114 µM), without a hit: at the top dose activity change, negative = inhibition, most hits filed as inhibitors; note: % is set by controls: 0 for no effect and ±100 for the full control effect; nearly all actives have a fitted effect of over 65% in size
Target sequence (P39748 whole entry, looked up): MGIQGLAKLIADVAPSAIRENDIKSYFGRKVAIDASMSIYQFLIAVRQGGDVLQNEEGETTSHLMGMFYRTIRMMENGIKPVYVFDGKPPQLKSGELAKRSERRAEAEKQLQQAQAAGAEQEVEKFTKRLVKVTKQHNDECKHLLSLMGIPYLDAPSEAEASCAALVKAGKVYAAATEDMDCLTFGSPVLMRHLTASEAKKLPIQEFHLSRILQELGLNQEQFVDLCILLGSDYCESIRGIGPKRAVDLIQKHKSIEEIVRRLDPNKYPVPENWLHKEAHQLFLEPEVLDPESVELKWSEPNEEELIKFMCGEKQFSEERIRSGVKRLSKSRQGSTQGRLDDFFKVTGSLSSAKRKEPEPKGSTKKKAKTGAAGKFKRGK
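Compounds are tested as a concentration series against 10 nM FEN1; after a 15 min room-temperature preincubation, 50 nM substrate starts cleavage, with plate reads at 0 and 15 min. Normalized responses are fitted by a Hill equation.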
WRN inhibitor: WRN helicase (human) inhibition | hit rate 0.46% among 360,000 | Q14191 | Potency, µM (series often up to 114 µM), for inactives: at the highest dose activity change, negative = inhibition, hits mostly inhibitors | WRN helicase unwinding, fluorescent forked duplex, kinetic; note: % is set by controls: 0 for no effect and ±100 for the full control effect; nearly all actives have a fitted effect of over 55% in size
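Screening of the MLSMR collection measured strand separation of a quenched forked DNA duplex (100 nM) by 20 nM WRN with 2 mM ATP, all final. Compounds were preincubated with enzyme 15 min at room temperature.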
Pol eta inh: DNA polymerase eta (human) inhibition; Q9Y253; recombinant Pol eta, fluorescent DNA replication assay; Potency, µM (top dose mostly 114 µM), for the others: at the highest dose activity change, negative = inhibition, actives largely listed as inhibitors; hit rate 1.2% among 390,000; AID 588591; note: % is set by controls: 0 for no effect and ±100 for the full control effect
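Pol eta (10 nM) was preincubated with compounds for 15 min at room temperature, after which fluorescent replication substrate (50 nM final) was added to start the reaction. Fluorescence was read kinetically at 0 and 10 min.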
POLB inh: DNA polymerase beta (human) inhibition. Pol beta primer extension/strand displacement, fluorescence kinetic. Potency, µM (doses to about 114 µM), inactives show at the top dose activity change, negative = inhibition, usual class: inhibitors. hit rate 1.3% among 340,000. P06746; note: % is set by controls: 0 for no effect and ±100 for the full control effect
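10 nM enzyme + cpd, 15 min RT; start with substrate 50 nM final; read 0 min and after 10 min RT. Corrected, normalized data; 4-parameter Hill curve fit.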
* = called active by the depositor; ? = inconclusive; / = no result shown; [ ] = another dose, or the depositor's remark. Calls come from the whole dose curve; as a rule, active = well fitted curve in the direction sought with a large enough effect; inconclusive = small, poorly fitted or top-dose-only effect, or another doubt; inactive = no such curve, though single readings can be large; an effect the other way counts as inactive or inconclusive. Potency is the fitted concentration of half-maximal effect.

SMILES	POLI inh	POLK inh	FEN1 inh	WRN inhibitor	Pol eta inh	POLB inh
OC[C@@H]1O[C@](CO)(O[C@H]2O[C@H](CO)[C@@H](O)[C@H](O)[C@H]2O)[C@H](O)[C@H]1O	/	0.8%[19.4 µM]	/	/	/	/
CCS(=O)(=O)c1cccc(C(=O)Nc2ccc(-c3nc4ccccc4s3)c(O)c2)c1	?	-4.6%[60.1 µM]	-13.9%	/	?	20µM*
COCCOC(=O)C1=C(C)NC2(O)c3ccccc3C(=O)C12O (configuration not stated)	31.6µM*	4.3%[60.1 µM]	15.2%	-0.7%	-1.8%	-1.0%
Cc1nnc(N/N=C/c2cc([N+](=O)[O-])c(N3CCC(C)CC3)cc2N2CCC(C)CC2)n1N	3.98µM*	-13.3%	-31.8%	-17.1%[57.1 µM]	-16.5%	-22.8%
Cc1sc2ncn(CC(=O)NCc3ccco3)c(=O)c2c1-c1ccc(F)cc1	30.3%	-13.9%	7.1%	-16.5%	79.4µM*	?
CN(C)C(=O)c1ccc(-c2ccc3ncnc(NCc4ccccc4)c3c2)cc1	/	7.4%[60.1 µM]	/	/	/	/
CC1=CC2=NC(=O)/C(=C\c3cccn3CCOc3ccccc3C)C(=N)N2O1	?	-5.3%[60.1 µM]	-1.2%	-9.1%	-11.4%	-2.7%
O=[N+]([O-])c1ccc(S(=O)(=O)N2CCN(c3nc(-c4cccs4)nc4ccccc34)CC2)cc1	5.4%	-14.1%	3.1%	/	/	/
O=S(=O)(Nc1nc2n(n1)C(c1ccc(F)cc1)C=C(c1ccc(Cl)cc1)N2)c1ccccc1 (configuration not stated)	33.5%	-1.5%	9.3%	/	89.1µM*	8.3%
COc1ccccc1C(=O)N1CCC(c2noc(-c3ccc(S(=O)(=O)N4CCCC4)cc3)n2)CC1	1.7%	-6.9%	14.9%	/	-4.7%	1.8%
CCOC(=O)c1c(C)oc2c(F)c(F)c(F)c(F)c2c1=O	?	79.4µM*	-1.7%	-17.2%[57.1 µM]	?	-22.3%
CCOc1cccc(NC(=O)/C(C#N)=C\c2cn(CC(=O)O)c3ccccc23)c1	-2.1%	0.3%	-1.5%	-5.6%	?	50.1µM*
Cc1cc2nc(-c3ccc(SCC(=O)Nc4ccc(S(=O)(=O)NC5CC5)cc4)nc3)[nH]c2cc1C	?	-5.6%	-1.3%	1.2%	?	?
O=C(CN1C(=O)N/C(=C\c2ccccc2OCc2ccc(C(=O)O)cc2)C1=O)Nc1ccc(F)cc1	?	?	-28.3%	-19.5%	-13.3%	79.4µM*
O=C(COC(=O)c1ccccc1OCCOc1ccccc1)Nc1ccc(Br)cc1	-10.7%	-33.8%	-20.5%	/	/	/
COc1cc(C2Nc3cccc4cccc(c34)N2)cc(OC)c1O	?	-6.3%	-14.6%	-11.2%[11.6 µM]	?	44.7µM*
CN(C(=O)CSc1nc(-c2ccc(C(C)(C)C)cc2)c(C#N)c(=O)[nH]1)C1CCCCC1	?	-19.0%	-34.6%	-9.2%[11.6 µM]	35.5µM*	?
Cc1[nH]nc2c1C(c1ccc(-c3ccc(Cl)cc3)o1)C(C#N)=C(N)O2 (configuration not stated)	-0.5%	-0.6%	-4.8%	?	?	40.7%
O=Cc1ccc(I)cc1	-5.6%	-6.7%	-9.3%	/	/	/
O=c1c(-c2cc(F)cc(F)c2)nc2cncnc2n1-c1ccccc1	/	-1.3%[60.1 µM]	/	/	/	/
Cc1ccc(C(=O)CSc2nccn2-c2ccccc2)cc1	-6.2%	-7.5%	-9.2%	-5.6%	-16.2%	56.2µM*
COc1cc(C(=O)Nc2cccc(OCc3cc(=O)n4c(C)csc4n3)c2)cc(OC)c1OC	23.9%	-12.4%	-3.5%	/	-0.3%	22.4%
CCOC(=O)Cc1nnc(NC(=O)CSc2nnc3c4ccccc4n(C)c3n2)s1	5.01µM*	?	?	?	-5.7%	44.7µM*
CC(C)CCOc1ccc(C(=O)Nc2sc3c(c2C#N)CCCCC3)cc1	-82.9%	89.1µM*	?	/	8.2%	6.8%
COc1cc2[nH]c(=S)nc(NC3CCCCCC3)c2cc1OC	-21.3%	-16.4%	44.7µM*	?	-3.2%	?
Cc1ccccc1-n1c(SC/C(O)=C(\C#N)c2nc3ccccc3[nH]2)nnc1-c1ccncc1	?	-30.7%	-11.0%	-16.2%	?	?
Cc1ccc(OCCn2nnc3sc4c(c3c2=O)CCC(C(C)(C)C)C4)cc1 (configuration not stated)	-11.0%	-13.1%	-4.8%	/	/	22.4µM*
C=CCNc1nc(NC2CCN(C)CC2)c2cc(OC)c(OC)cc2n1	-25.8%	-24.2%	?	/	/	/

Source: PubChem (National Center for Advancing Translational Sciences (NCATS))
